# Spn DPM-DC inh = S. pneumoniae DPM-DC inhibition. purified DPM-DC, PK/LDH coupled NADH fluorescence. calls only at 10 µM. 65,000 tested, 0.49% active;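 active means the 320 compounds with the highest percent inhibition in the single-dose primary screen, excluding strongly autofluorescent ones, cut at about 32% in these data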;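 further: kinetic rate of NADH fluorescence loss reporting ADP formed by the decarboxylase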
# A340 absorber = absorbance at 340 nm; compound absorbance at 340 nm, fold over control; fold change at 10 µM; 65,000 tested, under 10 active; AID 708;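 active means at 10 µM dose, initial 340 nm absorbance at least 2 fold that of control wells; inactive means change under 2 fold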;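 further: initial absorbance extrapolated from kinetic A340 decline of NADH oxidation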
# MK inhibit = S. pneumoniae mevalonate kinase inhibition | purified MK, PK/LDH-coupled NADH absorbance 340 nm | inhibition, % at 10 µM | 65,000 tested, 0.48% active | AID 555;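 active means ranked among the strongest by inhibition in the single 10 µM screen, a fixed top-ranked set picked for dose follow-up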
# NADH enzymes = blocks coupling enzymes of NAD/NADH assays. AID 774. coupled PK/LDH NADH assays, four targets. 65,000 tested, 0.02% active. IC50, µM (top dose mostly 10 µM), without a hit: at the highest dose inhibition;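 active means single-dose screening hits from any of four coupled enzyme assays that gave an IC50 when retested across doses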;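 further: the DPM-DC format reads NADH fluorescence rather than 340 nm absorbance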
# Autofluor 339 = intrinsic fluorescence of library compounds, ex339/em460 – biochemical, MLSMR library, data from DPM-DC assay, artefact control, profiling panel. compound autofluorescence, ex339/em460 nm, NADH buffer; stronger effect = higher value; 1 = no-compound wells, NADH background. fluorescence fold increase at 10 µM. 65,000 tested, 5.5% active;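 active means at 10 µM, mean starting fluorescence two-fold or more over control wells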;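 further: signal is the first read of a kinetic run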
# PMK inhibit = S. pneumoniae PMK inhibition; inhibition, % at 10 µM; AID 539; 65,000 tested, 0.49% active; purified PMK, PK/LDH-coupled NADH absorbance 340 nm;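 active means top-ranked compounds by inhibition in the single 10 µM screen, taking a fixed number of the strongest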;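 further: 0% = full reaction with DMSO carrier and 100% = background rate without enzyme reaction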
# An asterisk follows results filed as active; i = inactive; nt = no result shown; + = active, no number. In the library only some 6.5% were active in any assay of this set; here they are far more common.
SMILES,Spn DPM-DC inh,A340 absorber,MK inhibit,NADH enzymes,Autofluor 339,PMK inhibit
O=C(c1cccs1)N(CCO)Cc1cc2cc3c(cc2[nH]c1=O)OCCO3,i,1.1,0,7%,2.5*,1
CCCOc1ccc(C(=O)N2CCCC2)cc1OC,i,1.1,6,4%,1.1,5
CCOC(=O)Cc1csc(-n2sc3ccccc3c2=O)n1,+,1,67*,55%,1.2,16
Cc1c(C)c2cc(Cl)c(O)c(CN3CCCC(C)C3)c2oc1=O (stereo not drawn),nt,1.1,2,4%,2.4*,6
Cc1ccc2c(CN3C(=O)NC4(CCCCC4)C3=O)cc(=O)oc2c1C,i,1,0,7%,1.1,21
COc1ccccc1-c1nnc(NC(=O)c2ccc(S(=O)(=O)N(C)Cc3ccccc3)cc2)o1,nt,1,6,5%,3*,10
CCOC(=O)c1cnn2c(C(F)(F)F)cc(-c3cn(C)nc3C)nc12,nt,1.2,13,11%,3.7*,8
O=C(Cn1c(NCCCO)nc2ccccc21)c1cccc(Br)c1,i,1,7,7%,1.1,8
Cc1c(C(=O)Nc2ccc(F)cc2)oc2ccc(S(=O)(=O)N3CCCC3)cc12,i,1,7,7%,1.1,12
CCOC(=O)c1c(NC(=O)c2nn(CC)cc2Br)sc(C)c1C,nt,1.1,1,4%,3.5*,6
FC(F)(F)c1cc(-c2ccco2)nc(-n2nc(C(F)(F)F)cc2C2CC2)n1,i,1,5,11%,3.4*,12
Cc1ccc2cc(C#N)c(NCCCNC(=O)C3CCCO3)nc2c1 (stereo not drawn),nt,1,4,2%,2.9*,8
C(=N\n1cnnc1)/c1ccc(OC2CSC2)cc1,i,1.1,0,2%,1.1,0
Cc1ccccc1OCC(=O)OC(C)CN1CCN(C)CC1 (stereo not drawn),i,1,11,6%,1.1,8
COc1ccc2c(c1)cc(C(=O)O)n2C,i,1,0,15%,2.5*,17
COCCCn1cnc2oc3nc4ccccc4nc3c2c1=O,i,1.1,0,5%,3.2*,3
O=C(c1ccc2ccccc2c1)N1CCN(c2ccc(O)cc2)CC1,i,1,5,10%,1,26*
COc1ccc(N2CCN(C(c3ccco3)c3sc4nc(C)nn4c3O)CC2)cc1 (stereo not drawn),i,1,8,12%,1,27*
COc1ccc(Cn2nnnc2C(c2ccccn2)N2CCN(c3cc(Cl)ccc3C)CC2)cc1 (stereo not drawn),i,1,4,3%,1,28*
COc1ccc2cc(C(c3nnnn3C3CCCC3)N3CCc4ccccc4C3)c(=O)[nH]c2c1 (stereo not drawn),i,1.1,5,5%,1.4,9
CCOc1ccc(-c2nnc(N)o2)cc1,i,1,2,4%,1.1,10
COC(=O)c1[nH]c2ccc(C)cc2c1NC(=O)CN1CCCCC1C (stereo not drawn),i,1.1,8,11%,2.3*,11
O=C(Nc1ccc2nsnc2c1)c1ccc2c(c1)OCO2,i,1.1,7,7%,1.3,6
COc1ccc(CNC(=O)CCCNS(=O)(=O)c2cccc3nonc23)cc1,i,1.1,6,4%,1.1,7
COc1cc2[nH]c3c(=O)n(CCN(C(C)C)C(C)C)cnc3c2cc1OC,nt,1,0,3%,2.5*,9
Nc1ncnc2c1ncn2CCN1CCCCC1,i,1,6,2%,1,0
Cc1ccc(C(=O)NCCN(C)C)c(C)c1,i,1,5,2%,1.1,0
CCc1c(C)c2ccc(O)c(CN(C)C)c2oc1=O,nt,1.2,12,6%,2.3*,0
CN(C)c1ccc(-n2cc3c(=O)n(C)c(=O)n(C)c3c2)cc1,i,1.1,4,7%,1.9,5
COc1ccc2[nH]c(C)c(CN3CCC(C)CC3)c(=O)c2c1,i,1.1,0,4%,1.7,0

# Bioassay records deposited in PubChem by SRMLSC.
